Compounds with a hit are over-represented: about 10% of the library has one in this group of screens.
NS1 inh – influenza NS1 inhibition; Potency, µM (highest dose often 46.1 µM), for inactives: at the top dose activity, positive = more growth; 270,000 compounds, 0.4% hits; AID 2326; note: actives are rising curves; nearly all actives have a fitted effect of over 50% in size
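Growth recovery, yeast-based: influenza A NS1 expressed in S. cerevisiae causes slow growth, and suppressors are detected by OD600. The parent strain without NS1 is used as positive control.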
Pf growth 48h – P. falciparum growth inhibition at 48 hours (one generation) | AID 504832 | P. falciparum luciferase growth in erythrocytes, 48 h | 310,000 compounds, 5.9% hits | Potency, µM (doses to about 28.7 µM), without a hit: top-dose activity change, negative = inhibition, actives largely listed as inhibitors; active = well fitted inhibition curve with a large enough effect; inconclusive = small, poorly fitted or top-dose-only effect, or another doubt; inactive = no such curve, though single readings can be large or run the other way; note: % is set by controls: 0 for no effect and ±100 for the full control effect
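Firefly luciferase activity from engineered P. falciparum reports growth; inhibitors lower the luminescent signal. Cultures contained 2% hematocrit erythrocytes at 0.1% final parasitemia.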
Pf growth 96h – P. falciparum growth inhibition at 96 hour, primary screen for plastid delayed-death inhibitors; P. falciparum luciferase reporter growth, 96 h; Potency, µM (series often up to 28.7 µM), inactives show at the highest dose activity change, negative = inhibition, usual class: inhibitors; 320,000 compounds, 6.9% hits; AID 504834; active = well fitted inhibition curve with a large enough effect; inconclusive = small, poorly fitted or top-dose-only effect, or another doubt; inactive = no such curve, though single readings can be large or run the other way; note: % is set by controls: 0 for no effect and ±100 for the full control effect
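Two parasite generations (96 h, 37 C, 5% CO2) of compound exposure in infected erythrocytes (0.05% parasitemia, 2% hematocrit). Luciferase-reporter P. falciparum; decreased luminescence indicates inhibited growth, aimed at apicoplast-acting delayed death.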
SARS PLP yeast – blocks SARS-CoV papain-like protease in a yeast assay; S. cerevisiae expressing SARS-CoV PLpro, growth rescue; Potency, µM (series often up to 32.9 µM), inactives show at the highest dose activity, positive = growth rescue, most hits filed as activators; 330,000 compounds, 0.19% hits; AID 485353; note: 0% is about no effect; nearly all actives have a fitted effect of over 55% in size
Numbers without * were called inactive; ? = inconclusive; / = no result shown; [ ] = dose if it differs, or a comment. Unless noted, calls come from the whole dose curve. Potency is the fitted concentration of half-maximal effect.

SMILES	NS1 inh	Pf growth 48h	Pf growth 96h	SARS PLP yeast
CCOc1ccc(NC(=O)CN(C)C(=O)c2cc3c(s2)CCCCC3)cc1OCC	/	9%	3%	-4%
Cn1c(=O)[nH]c(=O)c2c1nc(N1CCN(Cc3ccccc3)CC1)n2CCCc1ccccc1	-18%	5.2µM*	/	0%
Cc1ccc(CCN2CC(C(=O)NCCCN3CCCCC3)CC2=O)cc1 (configuration not stated)	-5%	0%	7.4µM*	1%
COC(=O)[C@@]1(Cc2ccc(F)cc2)[C@H]2c3cc(C(=O)N(C)C)n(CCSCCO)c3C[C@H]2CN1C(=O)c1ccccc1	-6%	6.6µM*	13µM*	6%
COc1ccc(Nc2nc(N)c([N+](=O)[O-])c(N3CCN(C)CC3)n2)cc1	2%	?	?	-2%
CCn1c(SCC(=O)Nc2cccc(O)c2)nc2c1c(=O)n(C)c(=O)n2C	11%	4%	?	11%
CCOc1ccc(S(=O)(=O)NCCC(=O)N2CC(C)OC(C)C2)cc1 (configuration not stated)	/	-11%	7%	-4%
NC(N)=NCC(O)CN(c1ccccc1)c1ccccc1 (configuration not stated)	-3%	1.2µM*	1.5µM*	0%
C[C@]1(CC/C(=C/CO)CO)[C@H](CO)CC[C@@]23COC(=O)C2=CCC[C@@H]31	/	-11%	1%	-6%
CC(=O)N1CCN(c2ccc(NC(=O)c3ccc([N+](=O)[O-])o3)cc2Cl)CC1	-15%	?	5.2µM*	-17%
CC(=O)N(C)c1ccc(C(O)(C(F)(F)F)C(F)(F)F)cc1	/	13%	0%	1%
Cc1ccc(NC(=O)Cc2nnc(SCC(=O)NC3=NCCS3)n2C)cc1	11%	20%	-2%	-12%
CC[C@]12c3[nH]c4ccccc4c3CCN1C(=O)C(CC(=O)NCCCOC)C[C@@H]2C(=O)N1CCN(C(=O)c2ccco2)CC1 (some centres not stated)	/	/	/	-1%
O=C(CS(=O)(=O)Nc1ccc(F)cc1Cl)Nc1ccc(F)cc1Cl	-32%	-13%	3%	-6%
O=[N+]([O-])c1ccc(-n2nnnc2CN2CCOCC2)cc1	4%	3%	6.6µM*	2%
Cc1cc(C(=O)N/N=C/C(Cl)=C/c2ccccc2)c(C)o1	-4%	9.3µM*	10µM*	1%
Cc1ccc2oc(=O)n(CCOc3ccccc3C)c2c1	2%	2.6µM*	9%	1%
CC(C)c1ccc(C(=O)COC(=O)C(O)c2ccccc2)cc1 (configuration not stated)	/	/	/	0%
CCN(CC)C(CNC(=O)c1cc(=O)[nH]c2ccccc12)c1ccccc1Cl (configuration not stated)	4%	-17%	-2%	-2%
O=C(O)c1ccc2c(c1)C(=O)N(c1ccc([N+](=O)[O-])cn1)C2=O	-5%	24%	1%	-8%
O=[N+]([O-])C(/C=C(\Cl)[N+](=O)[O-])=C(N1CCCCC1)N1CCCCC1	/	?	1.2µM*	-4%
C[C@H]1[C@H](O)[C@@H](C)C=CC=CC=CC=CC=CC=CC=C[C@H](O[C@@H]2O[C@@H](C)[C@H](O)[C@@H](N)[C@@H]2O)C[C@@H]2O[C@](O)(C[C@@H](O)C[C@@H](O)[C@@H](O)CC[C@@H](O)C[C@@H](O)CC(=O)O[C@H]1C)C[C@H](O)[C@H]2C(=O)O	26%	/	/	/
CCN(CC)S(=O)(=O)c1ccc(N/N=C/c2cc(OC)ccc2O)nc1	-18%	4.7µM*	8.3µM*	0%
NC(=O)c1cn(-c2ccccc2)nc1-c1cccnc1	1%	14%	18%	-5%
CCCNC(=O)COc1coc(CN2CCN(c3ccccc3F)CC2)cc1=O	-5%	2%	-9%	0%
SMILES	NS1 inh	Pf growth 48h	Pf growth 96h	SARS PLP yeast
CN1CCN(c2nc3c(c(=O)[nH]c(=O)n3C)n2CCSc2nnnn2-c2ccccc2)CC1	4%	-1%	5%	1%
Nc1ccc(C(=O)n2c3ccccc3c3ccccc32)cc1	12%	-12%	2.3µM*	?
Cc1ccc(NS(=O)(=O)c2cccc(C(=O)NCC(c3ccco3)N3CCCCC3)c2)cc1 (configuration not stated)	5%	?	12µM*	3%
COc1ccc(C(=O)c2ccc(OC)cc2O)c(O)c1	-48%	?	32%[5.75 µM]	6%
CCn1c2ccc(F)cc2c2nnc(NN)nc21	11%	?	3.7µM*	10%
CC(=O)Nc1ccc(S(=O)(=O)N2CCN(CCCOc3ccccc3Cl)CC2)cc1	2%	/	6.6µM*	2%
CCOC(=O)N1CCN(Cc2nc3cc(NC(=O)CC(C)C)ccc3n2CC)CC1	-1%	?	48%	1%
CC1=NN(c2ccccc2)C(=O)C1(C)C	-4%	4%	9.3µM*	-1%
COc1ccc(-n2c(O)c(C(C)=NCc3ccco3)c(=O)[nH]c2=O)cc1	15%	-3%	?	15%
COc1cc(C(=O)Nc2cccc(NC(=O)c3cccs3)c2)cc(OC)c1OC	-5%	?	40%	-3%
CCc1ccc2c(c1)c1nnc(NN)nc1n2CC	18%	?	?	-20%
CCN(CC)S(=O)(=O)c1ccc(N2CCN(CCO)CC2)nc1	-4%	-2%	4%	26%
N#Cc1cccc(NC(=O)CN2C(=O)NC3(CCCCCC3)C2=O)c1	/	-10%	?	-2%
O=C(Nc1ccc2c(c1)OCCO2)c1cc2sccc2n1Cc1ccc(F)cc1	-1%	?	10µM*	-8%
CC(=O)Oc1ccc(OC(C)=O)c(SCCCCCN2CCOCC2)c1	-3%	5.2µM*	7.4µM*	0%
COc1cccc(-c2c(C(=O)N/N=C/c3ccco3)nnn2-c2nonc2N)c1	7%	20%	4%	10%
O=S(=O)(c1ccccc1)N1CCN(c2nc(-c3cccnc3)nc3ccccc23)CC1	/	?	8.3µM*	-2%
Cc1cc([N+](=O)[O-])ccc1NC(=O)CN1CCN(Cc2ccccc2)CC1	12%	0%	?	5%
Cc1ccc(C(=O)N2CCN(c3ccc(NC(=S)NC(=O)c4cccs4)cc3)CC2)cc1	18%	?	-15%	1%
Nn1c(SCC(=O)NCC2CCCO2)nnc1-c1ccco1 (configuration not stated)	/	/	/	0%
O=C(Cc1ccc(Cl)c(Cl)c1)OCCN1CCCC1	-9%	/	/	/
CNCC(O)CN(c1ccccc1)c1ccccc1 (configuration not stated)	0%	?	57%	-2%
CC(C)c1ccc(S(=O)(=O)Nc2ccc3c(c2)OCO3)cc1	/	/	/	-18%
Cc1ccc(-n2nc3c(=O)n(C(C)C(=O)NCCCc4ccccc4)nc(C)c3c2C)cc1 (configuration not stated)	2%	?	8.3µM*	-1%
COc1ccc(CNC(=O)CCSCc2ccccc2C)cc1	/	25%	3.3µM*	0%
Cc1ccc(-n2nnnc2SCC(=O)NC2CCS(=O)(=O)C2)c(C)c1 (configuration not stated)	/	?	10%	4%
Cc1cccn2c(=O)c(C=C(C#N)C#N)c(N3CCN(c4cccc(Cl)c4)CC3)nc12	5%	7.4µM*	?	-3%
CCOC(=O)c1ccc(Nc2nc(-c3cccnc3)nc3ccccc23)cc1	-12%	5.9µM*	79%	1%

Screening results as filed in PubChem.
